PINK1 expr mod – A Quantitative High throughput Screen to Identify Chemical Modulators of PINK1 Expression. PINK1 immunofluorescence, high-content cytometry, 24 h. Potency, µM (series often up to 76.6 µM), for the others: top-dose activation (PINK1 increase), most hits filed as activators. hit rate 0.2% among 410,000. AID 624263, 2012; active = well fitted activation curve with a large enough effect; inconclusive = small, poorly fitted or top-dose-only effect; cell line not stated here; note: % of control where 0% means no effect; nearly all actives have a fitted effect of over 65% in size
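Fluorescence from anti-PINK1 antibody, together with nuclear and cell stains, was scanned on a laser-scanning cytometer. Before staining, stable-line cells were incubated 24 hours with compounds at 5 concentrations; primary antibody 12 h at 10 degrees C.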
SW480 rerep – A quantitative high throughput screen for small molecules that induce DNA re-replication in SW480 colon adenocarcinoma cells | AID 624297, 2012 | SW480 DNA re-replication, Hoechst DNA content imaging, 48 h | hit rate 1.8% among 340,000 | Potency, µM (doses to about 46.1 µM), without a hit: top-dose re-replication activation, actives largely listed as activators; note: % of control where 0% means no effect; nearly all actives have a fitted effect of over 55% in size
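Per well, 250 cells were exposed to pinned compound for 48 hr. Nuclear DNA was visualised with Hoechst (40 min, 37 C) and total object intensity recorded by fluorescence scanning.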
KB-3-1 cytotox – qHTS assay for MDR1-selective chemotherapeutics: Primary screen using the parental adenocarcinoma cell KB-3-1. AID 1347075, 2019. hit rate 1.4% among 400,000. Potency, µM (highest dose often 46.1 µM), hits mostly cytotoxic. KB-3-1 viability, CellTiter-Glo ATP luminescence, 72 h; note: % is set by controls: 0 for no effect and ±100 for the full control effect; nearly all actives have a fitted effect of over 60% in size
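Cytotoxicity measured as CellTiter-Glo luminescence after 72 h at 37 C. Compound titrations were pinned onto drug-naive KB-3-1 parental adenocarcinoma cells grown in DMEM with 10% FBS, and normalized data fitted to concentration-response curves.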
PTAP TSG101 blk – qHTS Assay for Iinhibitors of HIV-1 Budding by Blocking the Interaction of PTAP/TSG101; Fluorescence polarization, FITC-PTAP peptide / Tsg101 binding; Potency, µM (titrated, usually from 115 µM), for the others: top-dose activity change, negative = inhibition, usual class: inhibitors; 340,000 tested, under 10 active; active = well fitted inhibition curve with a large enough effect in the main read-out, with a control signal flat, not every such curve was filed as active; inconclusive = small, poorly fitted or top-dose-only effect, or effect the other way, or a change in a side signal; inactive = no such curve, though single readings can be large or run the other way; note: % of control where 0% means no effect
Target sequence (Q99816 whole entry, looked up): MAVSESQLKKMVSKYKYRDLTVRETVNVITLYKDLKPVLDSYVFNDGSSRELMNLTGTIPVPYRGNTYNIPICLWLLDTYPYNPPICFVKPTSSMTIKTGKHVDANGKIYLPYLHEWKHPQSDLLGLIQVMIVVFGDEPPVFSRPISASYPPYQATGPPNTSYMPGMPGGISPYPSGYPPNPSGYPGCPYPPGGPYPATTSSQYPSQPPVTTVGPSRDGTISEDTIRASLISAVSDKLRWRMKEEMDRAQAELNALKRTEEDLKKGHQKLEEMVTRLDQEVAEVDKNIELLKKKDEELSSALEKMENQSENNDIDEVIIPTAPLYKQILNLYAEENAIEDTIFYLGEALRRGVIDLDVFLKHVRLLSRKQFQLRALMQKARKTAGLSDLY
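Fluorescence polarization binding of Tsg101 binding domain (10 uM final) to FITC-labeled PTAP peptide (50 nM final) in HEPES pH 7.5 buffer with NaCl, Tween 20, EDTA, TCEP. Compounds added before peptide; binding 20 min at RT.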
KB-V1 cytotox – qHTS assay for MDR1-selective chemotherapeutics: Primary screen using the drug-selected MDR subline cells KB-V1; Potency, µM (titrated, usually from 46.1 µM), most hits filed as cytotoxic; KB-V1 MDR cells viability, CellTiter-Glo, 72 h; AID 1347076, 2019; hit rate 3.4% among 400,000; note: % is set by controls: 0 for no effect and ±100 for the full control effect; nearly all actives have a fitted effect of over 60% in size
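Compound-treated KB-V1 multidrug-resistant cells, 72 h, 37 degrees C; viability by CellTiter-Glo. Fitted qHTS curves give the values.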
MCF10A rerep – A quantitative high throughput screen for small molecules that induce DNA re-replication in MCF 10a normal breast cells; Potency, µM (series often up to 46.1 µM), without a hit: top-dose activity, positive = re-replication, hits mostly activators; hit rate 2.9% among 350,000; MCF 10A DNA re-replication, Hoechst nuclear intensity, 48 h; AID 624296, 2012; note: % of control where 0% means no effect; nearly all actives have a fitted effect of over 50% in size
Active calls of the source: *; i = inactive; ? = inconclusive; . = no result given; [ ] = remark or other dose. The list is not random: actives were taken first. Their share in the collection is about 6.8%. Unless noted, calls come from the whole dose curve; as a rule, active = well fitted curve in the direction sought with a large enough effect; inconclusive = small, poorly fitted or top-dose-only effect, or another doubt; inactive = no such curve, though single readings can be large; an effect the other way counts as inactive or inconclusive. Potency is the fitted concentration of half-maximal effect.

SMILES	PINK1 expr mod	SW480 rerep	KB-3-1 cytotox	PTAP TSG101 blk	KB-V1 cytotox	MCF10A rerep
COC1(OC)C(/C=C/c2ccc(Cl)cc2)C(C#N)(C#N)C1(OC)OC (stereo not drawn)	-2.3%	?	?	0.0%	?	6.51µM*
CCOC(=O)c1cnn2c(C(F)(F)F)cc(-c3ccco3)nc12	0.1%	16.2%	i	-13.0%	i	-0.3%
COc1ccc(-c2csc3ncnc(Nc4cccc(OC)c4)c23)cc1	-1.1%	.	i	.	i	.
Cc1ccc(Cn2cc(C(=O)c3ccc4c(c3)OCO4)c(=O)c3cc(C)ccc32)cc1	-1.0%	.	i	.	i	.
CC1=NN(C(=O)c2cc(C)nn2C)C(O)(C(F)(F)F)C1 (stereo not drawn)	1.0%	0.517µM*	i	-1.9%	i	2.9%
CCCC[C@@H]1CNC(=S)N1CCC12CC3CC(CC(C3)C1)C2	4.2%	3.7%	i	-5.5%	?	16.4µM*
CCN1C(=O)c2cccc3c(S(=O)(=O)Nc4ccncc4)ccc1c23	6.7%	-0.4%	i	-3.0%	i	0.7%
COc1ccc(/C=C2\SC(=O)N(CCNC(=O)C3=COCCO3)C2=O)cc1	13.9%	10.3µM*	2.91µM*	3.2%	2.59µM*	1.84µM*
COc1cccc(CNC(=O)C23CN(Cc4ccccc4)CC2C(c2ccc([N+](=O)[O-])cc2)=NO3)c1 (stereo not drawn)	-0.6%	0.3%	i	-5.0%	13µM*	2.1%
Cc1nnc(NC(=O)c2sc3nc(-c4cccs4)cc(C(F)(F)F)c3c2N)s1	-1.1%	3.7%	i	?	13µM*	?
O=C(O)c1ccc(-c2ccc(/C=C3\NC(=O)N(Cc4ccc(Cl)cc4)C3=O)o2)cc1Cl	-0.7%	7.31µM*	?	-7.5%	i	11.2µM*
O=C1NN=C(c2ccccc2)CC1c1ccc(Cl)cc1Cl (stereo not drawn)	0.8%	18.4µM*	i	-3.1%	i	?
CCCn1c(=S)[nH]c2cc(C(=O)N3CCc4ccccc43)ccc2c1=O	-3.7%	-8.4%	?	-3.4%	2.31µM*	?
COC(=O)c1ccc2nc(C)cc(Nc3ccccc3C)c2c1	6.7%	-4.9%	i	-2.3%	i	4.0%
CCc1ccccc1NC(=O)c1sc(-n2nc(C)c(Cc3ccccc3)c2C)nc1C	2.4%	.	.	.	.	.
Oc1c(CN2CCc3ccccc3C2)cc(Cl)c2cccnc12	2.1%	1.8%	?	-10.9%	?	?
COc1ccccc1N1CCN(c2nc3ccccc3n3cnnc23)CC1	0.6%	.	i	.	?	.
Cc1ncc2c(c1CNC(=O)c1ccc3c(c1)OCO3)CCN(C(=O)c1cnsn1)C2	0.1%	.	.	.	.	.
CCOC(=O)c1ccc(-n2c(O)c(/C=N/NC(=O)C3COc4ccccc4O3)c3ccccc3c2=O)cc1 (stereo not drawn)	-1.4%	?	i	-0.9%	16.4µM*	28.8%
Oc1ccc(Br)cc1-c1ccnn1-c1ccccc1	1.4%	?	?	-7.4%	?	7.31µM*
O=C(OC1Cc2c(O)cc(O)cc2OC1c1cc(O)c(O)c(O)c1-c1c(C2Oc3cc(O)cc(O)c3CC2O)cc(O)c(O)c1O)c1cc(O)c(O)c(O)c1 (stereo not drawn)	-1.2%	.	.	.	.	.
CCCC(c1nnnn1Cc1ccco1)N1CCN(c2ccccc2)CC1 (stereo not drawn)	-2.1%	-3.0%	i	-1.6%	i	-6.2%
COC(=O)CNC(c1ccccc1Cl)c1cc(Br)ccc1NS(=O)(=O)c1ccc(C)cc1 (stereo not drawn)	0.6%	3.2%	?	-8.3%	18.4µM*	?
O=C(c1cccc(S(=O)(=O)N2CCCC2)c1)N1CCN(c2ccccc2F)CC1	-1.6%[38.3 µM]	-3.7%	i	-5.5%	6.51µM*	23.5%
Cc1ccc(NC(=O)c2cccc(S(=O)(=O)N(C)c3ccccc3)c2)cc1S(=O)(=O)N1CCOCC1	11.2%	0.4%	?	-0.4%	5.17µM*	-2.2%
SMILES	PINK1 expr mod	SW480 rerep	KB-3-1 cytotox	PTAP TSG101 blk	KB-V1 cytotox	MCF10A rerep
Cc1ccc(-c2noc(CCC(=O)NCCN3CCN(Cc4ccccc4)CC3)n2)cc1	-1.3%	-1.6%	?	-3.5%	16.4µM*	5.8%
Cc1ccccc1S(=O)(=O)Nc1nc2ccccc2nc1Cl	3.8%	6.9%	i	0.2%	i	8.0%
CCOC(=O)c1ccc(OCC2c3cc(OC)c(OC)cc3CCN2C(=O)Cc2ccc(OC)c(OC)c2)cc1 (stereo not drawn)	-1.6%	.	i	.	i	.
CC(=O)c1cc(-c2ccc(F)cc2)n(CC(=O)NC2CCCCCC2)c1C	-0.8%	.	i	.	i	.
C=CC(=O)Oc1ccc(N2Cc3ccccc3C2=O)cc1	0.5%	11.6µM*	i	-1.8%	i	?
COc1cc(/C=C/c2ccc3cccc(O)c3n2)cc(Cl)c1OC	16.7%	4.61µM*	?	-4.1%	?	14.6µM*
CC1(C)Cc2cccc(OCC(=O)NCc3ccc(F)cc3)c2O1	3.2%	2.7%	i	0.2%	14.6µM*	11.7%
COc1cccc(-c2nn(C)c3sc(C(=O)N4CCN(c5cccc(C(F)(F)F)c5)CC4)cc23)c1	3.1%	.	i	.	i	.
Clc1ccc(-c2csc(=Nc3cccnc3)n2CCCn2ccnc2)cc1Cl	-1.1%	0.1%	14.6µM*	0.0%	10.3µM*	?
COc1cc(C)ccc1OCCSc1nc2ccc(NC(C)=O)cc2s1	-0.4%	.	i	.	i	.
Cc1ccc(C(=O)NCC#N)cc1	-1.3%	-6.6%	i	-5.0%	i	-7.2%
COCCNC(=S)N(CCO)Cc1cc2cc3c(cc2[nH]c1=O)OCCO3	-0.1%	7.2%	i	-5.1%	?	-8.1%
CC(O)CCCCn1c(=O)c2c(ncn2C)n(C)c1=O (stereo not drawn)	.	-2.7%	.	.	.	2.3%
CC(=O)Nc1ccc(NC(=O)CCc2nc3cccnc3n2Cc2cccs2)cc1	-0.5%	.	i	.	i	.
CCOC(=O)c1c(CSC(=N)N)n(-c2ccc(Br)cc2)c2cc(Br)c(OC(C)=O)cc12	-5.7%	?	i	0.3%	i	10.3µM*
CC(C)CCOc1cccc(OCC(=O)Nc2ccncc2)c1	19.6%	0.5%	?	-3.4%	2.91µM*	?
COC(=O)c1cc(CNC(=O)c2ccc(N(C)C)cc2)cc(NC(=O)c2ccccc2Cl)c1	0.2%	.	.	.	.	.
CCC(C)(C)C1CCC2(CC1)NC(=O)N(CC(=O)NCCc1c[nH]c3ccccc13)C2=O (stereo not drawn)	6.5%	13.9%	?	0.1%	20.6µM*	20.6%
Cc1cc(O)ccc1N/C=C(\C#N)c1nc2ccccc2o1	?	?	i	-7.3%	i	18.4µM*
O=C(CNC(=O)c1cccc(S(=O)(=O)N2CCc3ccccc32)c1)Nc1ccc(F)c(F)c1F	-1.1%	0.7%	i	-1.1%	?	?
CCC(=NC(C)c1ccccc1)c1c(O)n(C)c(=O)n(C)c1=O (stereo not drawn)	1.0%[38.3 µM]	-9.7%	?	-5.6%	2.59µM*	23.7%
